Reference: publication PMC4552634, “A New Set of Chemical Starting Points with Plasmodium falciparum Transmission-Blocking Potential for Antimalarial Drug Discovery” (PLoS ONE, 2015)
Screen size: about 13,000 compounds; about 3,200 (25%) showed an effect of 50% or more. This is one part of the list.

system: P. falciparum stage V gametocytes; design: BacTiter-Glo ATP luminescence viability of purified stage V gametocytes in 384-well plates, per cent inhibition versus DMSO; conditions: 48 h, 5 µM; inhibitor

Structure (SMILES) | % Inhibition [%]
CN(C)C(=S)N=Nc1c(O)[nH]c2ccc(OC(F)(F)F)cc12 [TCMDC-141099] | -50.91
CCCC1N=C(N)N=C(N)N1c1ccc(Cl)cc1 (stereo not drawn) [TCMDC-131296] | -9.139
CCN(CC)CCN(Cc1ccc(-c2ccc(C#N)cc2)cc1)C(=O)Cn1c(CCc2cccc(F)c2F)nc(=O)c2ccccc21 [TCMDC-141150] | 0.7472
O=C(NCCCCN1CCC(c2ccc3c(c2O)CCCC3)CC1)c1ccc(-c2ccc(Cl)cc2)cc1 [TCMDC-138661] | 61.25
CCOC(=O)C1=C(C)N=c2sc(=Cc3cc(Cl)ccc3O)c(=O)n2C1c1ccc(OC)cc1 (stereo not drawn) [TCMDC-124112] | -5.89
NC(=O)c1ccccc1Nc1nc(Nc2cccc(N3CCN(CCO)CC3)c2)ncc1Cl [TCMDC-134114] | 94.95
CC(=O)N(Cc1cccc(-c2ccc(CNCCc3ccccc3)cc2)c1)C1CCN(Cc2ccccc2)CC1 [TCMDC-140528] | 44.2
CCc1ccc(-c2cnc(N)c3cc(-c4ccnc(N)n4)ccc23)cc1 [TCMDC-134546] | 12.63
CCc1cccc2sc(N3CCN(C(=O)c4ccc([N+](=O)[O-])o4)CC3)nc12 [TCMDC-124317] | 88.03
CC(C)Cn1cc2c(ccc3nc(N)nc(N)c32)n1 [TCMDC-137969] | -46.77
CC(C)CCNc1nc(NCc2ccccc2)c2cc(O)ccc2n1 [TCMDC-138436] | 91.5
COc1ccc2nc(C)cc(Nc3ccc(Oc4ccc5ccccc5c4Cl)c(Cl)c3)c2c1 [TCMDC-124244] | 45.95
CC(C)[C@H](NC(=O)c1ccc(O)c(-c2ccc(Cl)c(Cl)c2)c1)C(=O)NCCN1CCCCC1 [TCMDC-140858] | 1.563
CCOc1ccc(-c2nonc2NC(=O)c2ccc(OC(C)C)cc2)cc1OCC [TCMDC-125276] | 7.159
CC(C)c1ccc(NC(=O)c2ccc(NCCCN(C)Cc3ccccc3)c([N+](=O)[O-])c2)cc1 [TCMDC-125687] | -12.67
Cc1ccc2nc(C)cc(NN=Cc3ccccc3Cl)c2c1 [TCMDC-142062] | -47.12
Cc1cc(S(=O)(=O)N2CCCCC(c3ccc(C(F)(F)F)cc3)=N2)c(Cl)cc1Cl [TCMDC-134540] | -43.69
CO/C(=C\C=C\c1cc2cc(Cl)c(Cl)cc2[nH]1)C(=O)NCCCN1CCCC[C@@H]1C [TCMDC-139059] | 70.67
O=C(/C=C/c1ccc(Cl)c(Cl)c1)NC1CCC(CN2CCC(Cc3c[nH]c4ccccc34)CC2)CC1 (stereo not drawn) [TCMDC-140141] | 5.841
O=C(NC1CCN(Cc2cccc(C(F)(F)F)c2)CC1)c1ccc(-c2cccc(Cl)c2)s1 [TCMDC-134364] | 25.17
COCCNCc1cccc(-c2ccccc2CN(C(=O)c2ccc3c(c2)OCO3)c2ccc(OC)cc2)c1 [TCMDC-140571] | 88.17
FC(F)(F)c1cccc(CNCCCCCNCc2ccc(Cl)cc2)c1 [TCMDC-140403] | 31.4
COc1ccc(-c2ccc(NC(=O)c3cccc(Cl)c3)c(F)c2)cc1CNC(C)C [TCMDC-132766] | 31.53
O=C(C=Cc1ccc(Cl)c(Cl)c1)NCCCCCN1CCCC(CCCNC(=O)c2cccs2)C1 (stereo not drawn) [TCMDC-139576] | 12.1
CCc1cccc(NC(=O)c2ccc(CN3CCCN(CC4CCCCC4)CC3)cc2)c1 [TCMDC-136399] | -29.35

Structure (SMILES) | % Inhibition [%]
O=C(Nc1ccc(-c2ccc(-c3nc4ccccc4[nH]3)s2)cc1)c1ccncc1 [TCMDC-136954] | 11.16
O=C(C=Cc1ccc(Cl)c(Cl)c1)NCCCCCN1CCC(CCNC(=O)/C=C/c2ccccc2)CC1 [TCMDC-139566] | 81.69
Cc1ccc(CNC(=O)c2cc3c(=O)n4cccc(C)c4nc3n(CCN3CCOCC3)c2=N)cc1 [TCMDC-125405] | 11.13
COc1ccc(Nc2nc(N3CCCC3)c3ccccc3n2)cc1.Cl [TCMDC-124381] | -67.29
COc1ccc(N2CCN(CCCNC(=O)c3ccc(NC(=O)c4cc(Cl)cc(Cl)c4)cc3)CC2)c(OC)c1 [TCMDC-138244] | -9.881
N#Cc1ccc(N2CCN(Cc3cccc(-c4ccc(-c5nc6ccccc6[nH]5)cc4)c3)CC2)nc1.O=C(O)C(F)(F)F [TCMDC-133937] | 5.421
Cc1ccc(-c2nc3ccccc3o2)cc1NCc1cc(Cc2ccccc2)ccc1O [TCMDC-125705] | -21.71
C=C[C@H]1CN2CC[C@H]1C[C@H]2[C@H](OS(=O)(=O)O)c1ccnc2ccccc12 [TCMDC-138341] | 14.93
c1cc2[nH]c(CCc3nc4cc(C5=NC6CCCCC6N5)ccc4[nH]3)nc2cc1C1=NC2CCCCC2N1 (stereo not drawn) [TCMDC-137238] | -12.99
CC1(C)NC(N)=NC(=N)N1OCCCO [TCMDC-131559] | -1.825
CC1(C)Cc2c([nH]c3ccccc23)C(CCCCCCCCC2=NC(C)(C)Cc3c2[nH]c2ccccc32)=N1 [TCMDC-137565] | 110.1
CC(CCON1C(N)=NC(N)=NC1(C)C)c1ccc(Cl)cc1 (stereo not drawn) [TCMDC-131721] | 15.12
COc1ccc(CN(C)CCOc2ccc(NC(=O)c3cccc4c(=O)cc(-c5ccccc5)[nH]c34)cc2)cc1OC [TCMDC-131849] | 25.38
CC(C)Nc1ccc(Nc2ccnc3cc4ccccc4cc23)cc1 [TCMDC-123916] | -35.26
CCc1nc2ccc(C(=O)OC)nc2n1Cc1ccc2oc(-c3ccccc3N)c(Br)c2c1 [TCMDC-131989] | 82.84
CO[C@H](C)[C@H](NC(=O)[C@H](CC(C)C)[C@H](CCC(F)(F)F)N(O)C=O)C(=O)Nc1nccs1 [TCMDC-138190] | 15.4
OC1CCCN(Cc2ccc(-c3cccc(-c4nc5ccccc5[nH]4)c3)cc2)C1 (stereo not drawn) [TCMDC-133836] | -1.76
CC(C)(CNC(=O)[C@@H]1CCCCN1)c1nc(-c2ccc(Cl)c(O)c2)c(-c2ccncc2)[nH]1 [TCMDC-141079] | -69.36
CC(C)(C)Oc1ccc(NC(=O)c2ccccc2O)cc1 [TCMDC-137700] | 29.92
CN(C)CCNCc1cccc(-c2ccc3c(Nc4ccc(F)cc4Cl)ccnc3c2)c1 [TCMDC-138412] | 66.82
COc1ccc(CNC2CCN(C)CC2)cc1-c1ccc(OC)c(S(=O)(=O)NCc2ccccc2)c1 [TCMDC-132249] | 105.1
Cc1noc(C)c1-c1cccc(CNCc2ccc(-c3cccc(-c4nc5cc(C(F)(F)F)ccc5[nH]4)c3)cc2)c1.O=C(O)C(F)(F)F [TCMDC-133051] | -9.881
Cc1cc(N)ncc1-c1ccc(NC(=O)Nc2cc(C(F)(F)F)ccc2F)cc1 [TCMDC-133438] | 25.29
Cn1c(N)c(N=O)c(=O)[nH]c1=O [TCMDC-123469] | -4.943
CN(C)CCNCc1ncsc1-c1ccc2c(Nc3ccc(F)cc3Cl)ccnc2c1 [TCMDC-138466] | 30.52

Structure (SMILES) | % Inhibition [%]
CC(=O)c1cccc(NC(=O)NC2CCN(CCCCCNC(=O)/C=C/c3ccc(Cl)c(Cl)c3)CC2)c1 [TCMDC-135716] | -43.54
CCCCCN1CCCCC(NS(=O)(=O)c2ccc(C(=O)Nc3cccc(C(F)(F)F)c3)cc2)C1 (stereo not drawn) [TCMDC-132778] | -0.2647
CCCCCCN1CCCN(Cc2ccc(C(=O)Nc3ccc(CC)cc3)cc2)CC1 [TCMDC-136450] | 13.19
CCCc1c(C(=O)NC2CCC(CN3CCC(c4c[nH]c5ccccc45)CC3)CC2)cnn1-c1c(Cl)cc(Cl)cc1Cl (stereo not drawn) [TCMDC-140423] | 74.19
O=C(/C=C/c1ccc(Cl)c(Cl)c1)NCCCCN1CCC(c2c[nH]c3ccccc23)CC1 [TCMDC-139333] | -7.285
O=C(Nc1cccc(CN2CCN(C(=O)c3ccccc3)CC2)c1)c1cccs1 [TCMDC-136325] | 14.84
O=C(NCCCCCN1CCC(c2c[nH]c3ccccc23)CC1)Nc1cccc(I)c1 [TCMDC-139201] | 57.32
NCCc1cccc(-c2cnc3[nH]cc(-c4ccc(C(=O)O)cc4)c3c2)c1.O=C(O)C(F)(F)F [TCMDC-136363] | -2.826
N=C(NCCCc1ccccc1)c1cccc(C(=N)NCCCc2ccccc2)n1 [TCMDC-137453] | 100.2
O=C(Nc1cccc(Oc2ccccc2)c1)N[C@H]1CCN(Cc2ccc(OCCCN3CCCCC3)cc2)C1 [TCMDC-141785] | 106.3
CN(C)Cc1ccc(-c2ccc(NC(=O)c3ccc4c(=O)n(Cc5ccccc5)cnc4c3)cc2)cc1 [TCMDC-132361] | 121.5
O=C(Cc1ccc(Cl)cc1)Nc1cc(Cl)ccc1Cn1cnc(N2CCNCC2)cc1=O [TCMDC-134317] | -8.964
O=C(Nc1ccc2c(c1)CNCC2)c1ccc(-c2ccc(Cl)cc2)cc1 [TCMDC-141479] | 71.62
c1ccc2c(NCCCCCCCCCNc3ccnc4ccccc34)ccnc2c1 [TCMDC-137750] | 102.2
COc1ccccc1C(C)NCC(=O)Nc1cc(C(F)(F)F)ccc1Cl (stereo not drawn) [TCMDC-125041] | -2.208
Cc1cc(NC(=O)CCN2CCN(c3cccc(Cl)c3Cl)CC2)ccc1N1CCN(C(C)C)CC1 [TCMDC-136695] | 39.36
OCCc1ccc(Nc2nccc(-c3nnc4ccccn34)n2)cc1 [TCMDC-138924] | -13.1
CCN(CC(C)O)C(=O)c1ccc(-c2cccc(-c3nc4cccc(C)c4[nH]3)c2)cc1 (stereo not drawn) [TCMDC-132502] | 84.23
Cc1cccc2nc(-c3ccc(-c4cccc(CNCCCN5CCCC5=O)c4)s3)[nH]c12.O=C(O)C(F)(F)F [TCMDC-132762] | -3.129
COc1ccc(Cl)cc1N1CCN(CCCNC(=O)c2ccc(-c3nc4cc(Cl)c(C)cc4[nH]3)c(F)c2)CC1 [TCMDC-140030] | -22.25
O=C(CCn1cncn1)N1CCCC(c2[nH]c3ccccc3c2-c2ccncc2)C1 (stereo not drawn) [TCMDC-125377] | -42.34
O=C(Nc1ccncc1)Nc1ccc2c(c1)CCN(C1CCC1)CC2 [TCMDC-135949] | 33.65
COc1ccc(OCCCCON2C(N)=NC(N)=NC2(C)C)cc1 [TCMDC-131732] | 29.82
O=C(CCc1cnc[nH]1)Nc1ccc(-c2ccc(-c3nc4ccc(F)cc4[nH]3)cc2)cc1 [TCMDC-136776] | 4.733
CCCCCCc1cc2cc(-c3csc(C=Cc4ccccc4)n3)c(=O)oc2cc1O [TCMDC-125662] | -11.21
